{
  "source": "PubChem BioAssay (NCI)",
  "note": "About 83,000 compounds went through this panel and 20% of them were active in at least one assay; those are over-represented in the sample as a whole.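 Interpretation: 100, growth as untreated; towards 0, rising growth inhibition; 0, no net growth; 0 to -100, cell death. Compounds scoring below 10 were considered active.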 The source made the active and inactive calls.",
  "data": [
    {"test_system": "ACHN renal", "test": "NCI-60 one-dose screen, 48 h (100 = growth as untreated, 0 = no growth, -100 = all killed)", "settings": "10 µM unless noted", "values": [
      {"smiles": "CC(C)(C)OC(=O)NC(CSCc1ccccc1)C(=O)ON1C(=O)CCC1=O", "note": "(centres undefined)", "growth": "101% (inactive)"},
      {"smiles": "Nc1cccc(Cl)c1N", "growth": "90.4% (inactive)"},
      {"smiles": "C/C(=C\\c1ccc(OCC(=O)O)c(Cl)c1Cl)[N+](=O)[O-]", "growth": "110% (inactive)"},
      {"smiles": "CCOC(=O)C1=C(C)NC(C)=C(C(=O)OCC)C1(C)C", "growth": "106% (inactive)"},
      {"smiles": "N#C/C(=C1C=C/C(=N/O)C(Cl)=C/1)c1ccc(Cl)cc1", "growth": "67.3% (inactive)"},
      {"smiles": "CCC(C)/C(=C\\C#N)NCCCN/C(=C/C#N)C(C)CC", "note": "(centres undefined)", "growth": "97.1% (inactive)"},
      {"smiles": "Cn1ncc2c(Sc3ccc(Cl)cc3)ncnc21", "growth": "95.1% (inactive)"},
      {"smiles": "O=C(CSC1CCc2ccccc21)N/N=C/c1ccccc1O", "note": "(centres undefined)", "growth": "34% (inactive)"},
      {"smiles": "CC1(c2ccc(Cl)cc2)OC(=O)CC(=O)O1", "growth": "98.5% (inactive)"},
      {"smiles": "O=C1C(Cl)=C(Nc2ccccn2)C(=O)c2ccccc21", "growth": "17% (inactive)"},
      {"smiles": "Cc1ccc2nc(Cl)cc(=O)n2c1", "growth": "99.1% (inactive)"},
      {"smiles": "CC1CCC(C)N(C)C1", "note": "(centres undefined)", "growth": "105% (inactive)"},
      {"smiles": "CCc1cnc(=S)n(-c2ccccc2)c1", "growth": "99.6% (inactive)"},
      {"smiles": "CC(=O)Nc1nc(N)nc(NC(C)=O)c1N=O", "growth": "104% (inactive)"},
      {"smiles": "O=C(c1ccccc1)C1OC1c1ccc([N+](=O)[O-])cc1", "note": "(centres undefined)", "growth": "75.3% (inactive)"},
      {"smiles": "CC(=O)Nc1scc[n+]1Cc1ccccc1", "growth": "107% (inactive)"},
      {"smiles": "C=C1CCC2C3(C)COC(c4ccccc4)OC3CCC2(C)C1/C=C/C1=CCOC1=O", "note": "(centres undefined)", "growth": "71.3% (inactive)"},
      {"smiles": "CCN(CC)CCOc1ccc(Cl)c(C)c1", "growth": "104% (inactive)"},
      {"smiles": "O=C(Oc1ccccc1[N+](=O)[O-])C1CCCN1C(=O)OCc1ccccc1", "note": "(centres undefined)", "growth": "105% (inactive)"},
      {"smiles": "CC(=O)Nc1ccc(S(=O)(=O)n2ccc(-c3ccc4c(c3)CCC(C)(C)O4)n2)cc1", "growth": "79.3% (inactive)"},
      {"smiles": "CC(C)(C)OC(=O)NCCc1ccc(N=C=S)cc1", "growth": "80.3% (inactive)"},
      {"smiles": "O=C1CCCCC1(c1ccccc1)c1ccccc1", "growth": "101% (inactive)"},
      {"smiles": "Nc1nc(=O)c2ccccc2s1", "growth": "99.4% (inactive)"},
      {"smiles": "CN1C=CN(Cc2ccc(-c3ccccn3)nc2)[CH-]1.CN1C=CN(Cc2ccc(-c3ccccn3)nc2)[CH-]1.[Au+3]", "growth": "81.7% (inactive)"},
      {"smiles": "COC(OC)c1ccccc1", "growth": "102% (inactive)"},
      {"smiles": "C=C[C@@H]1C[C@H](O)Cc2cc(F)ccc2N1", "growth": "104% (inactive)"},
      {"smiles": "CN(C)c1ncnc2c1ccn2C1OC(CO)C(O)C1O", "note": "(centres undefined)", "growth": "32.3% (inactive)"},
      {"smiles": "NC1=NN(O)C2=CC([N+](=O)[O-])C=CC2=N1", "note": "(centres undefined)", "growth": "105% (inactive)"},
      {"smiles": "O=C([O][Sn]([O]C(=O)c1ccccn1)([c]1ccccc1)[c]1ccccc1)c1ccccn1", "growth": "100% (inactive)"},
      {"smiles": "C=C(C)[C@@H]1C[C@H](O)Cc2cc(F)ccc2N1", "growth": "94.4% (inactive)"},
      {"smiles": "CNC(=S)NNC(=O)C1CC1", "growth": "106% (inactive)"},
      {"smiles": "CCOC(=O)C1CCNC(=O)C1=O", "note": "(centres undefined)", "growth": "105% (inactive)"},
      {"smiles": "Cc1ccc(S(=O)(=O)C2=C3C(=C(c4ccccc4)c4ccccc43)CN(S(=O)(=O)c3ccc(C)cc3)C2)cc1", "growth": "43.3% (inactive)"},
      {"smiles": "COc1cc2c(c(OC)c1OC)-c1ccc(N)c(=O)cc1[C@@H](NC(C)=O)CC2", "growth": "27.5% (inactive)"}
    ]},
    {"test_system": "CAKI-1 renal", "test": "NCI-60 one-dose screen, 48 h (100 = growth as untreated, 0 = no growth, -100 = all killed)", "settings": "10 µM unless noted", "values": [
      {"smiles": "CC(C)(C)OC(=O)NC(CSCc1ccccc1)C(=O)ON1C(=O)CCC1=O", "note": "(centres undefined)", "growth": "112% (inactive)"},
      {"smiles": "Nc1cccc(Cl)c1N", "growth": "96.4% (inactive)"},
      {"smiles": "C/C(=C\\c1ccc(OCC(=O)O)c(Cl)c1Cl)[N+](=O)[O-]", "growth": "93.9% (inactive)"},
      {"smiles": "CCOC(=O)C1=C(C)NC(C)=C(C(=O)OCC)C1(C)C", "growth": "107% (inactive)"},
      {"smiles": "N#C/C(=C1C=C/C(=N/O)C(Cl)=C/1)c1ccc(Cl)cc1", "growth": "34% (inactive)"},
      {"smiles": "CCC(C)/C(=C\\C#N)NCCCN/C(=C/C#N)C(C)CC", "note": "(centres undefined)", "growth": "96.5% (inactive)"},
      {"smiles": "CC1(c2ccc(Cl)cc2)OC(=O)CC(=O)O1", "growth": "94.9% (inactive)"},
      {"smiles": "O=C1C(Cl)=C(Nc2ccccn2)C(=O)c2ccccc21", "growth": "53.1% (inactive)"},
      {"smiles": "CCCCCCCCCCCCCCCCNC(=O)OC(C)C", "growth": "28.5% (inactive)"},
      {"smiles": "Cc1ccc2nc(Cl)cc(=O)n2c1", "growth": "111% (inactive)"},
      {"smiles": "CC1CCC(C)N(C)C1", "note": "(centres undefined)", "growth": "101% (inactive)"},
      {"smiles": "COc1cc(C2CC(c3ccc4c(c3)OCO4)=NN2C(C)=O)cc(OC)c1OC", "note": "(centres undefined)", "growth": "2.4% (active)"},
      {"smiles": "O=C(c1ccccc1)C1OC1c1ccc([N+](=O)[O-])cc1", "note": "(centres undefined)", "growth": "72.7% (inactive)"},
      {"smiles": "COc1ccc2c(c1)C(c1cc(OC)c3c(c1)OCO3)C1=C(COC1=O)N2", "note": "(centres undefined)", "growth": "51.1% (inactive)"},
      {"smiles": "CC(=O)Nc1scc[n+]1Cc1ccccc1", "growth": "87.4% (inactive)"},
      {"smiles": "CCN(CC)CCOc1ccc(Cl)c(C)c1", "growth": "102% (inactive)"},
      {"smiles": "O=C(Oc1ccccc1[N+](=O)[O-])C1CCCN1C(=O)OCc1ccccc1", "note": "(centres undefined)", "growth": "93.7% (inactive)"},
      {"smiles": "CC(=O)Nc1ccc(S(=O)(=O)n2ccc(-c3ccc4c(c3)CCC(C)(C)O4)n2)cc1", "growth": "48.8% (inactive)"},
      {"smiles": "O=C1CCCCC1(c1ccccc1)c1ccccc1", "growth": "82.4% (inactive)"},
      {"smiles": "Nc1nc(=O)c2ccccc2s1", "growth": "101% (inactive)"},
      {"smiles": "CN1C=CN(Cc2ccc(-c3ccccn3)nc2)[CH-]1.CN1C=CN(Cc2ccc(-c3ccccn3)nc2)[CH-]1.[Au+3]", "growth": "67.6% (inactive)"},
      {"smiles": "COC(OC)c1ccccc1", "growth": "95.4% (inactive)"},
      {"smiles": "C=C[C@@H]1C[C@H](O)Cc2cc(F)ccc2N1", "growth": "92.3% (inactive)"},
      {"smiles": "CN(C)c1ncnc2c1ccn2C1OC(CO)C(O)C1O", "note": "(centres undefined)", "growth": "34.7% (inactive)"},
      {"smiles": "NC1=NN(O)C2=CC([N+](=O)[O-])C=CC2=N1", "note": "(centres undefined)", "growth": "93.8% (inactive)"},
      {"smiles": "O=C([O][Sn]([O]C(=O)c1ccccn1)([c]1ccccc1)[c]1ccccc1)c1ccccn1", "growth": "76.5% (inactive)"},
      {"smiles": "C=C(C)[C@@H]1C[C@H](O)Cc2cc(F)ccc2N1", "growth": "91.4% (inactive)"},
      {"smiles": "CNC(=S)NNC(=O)C1CC1", "growth": "96% (inactive)"},
      {"smiles": "COc1ccc(CNCCCN2C(=O)c3ccc4c5c(ccc(c35)C2=O)C(=O)N(CCCNCCCCNCCCN)C4=O)c(OC)c1OC", "growth": "56.1% (inactive)"},
      {"smiles": "COc1cc2c(c(OC)c1OC)-c1ccc(N)c(=O)cc1[C@@H](NC(C)=O)CC2", "growth": "19.1% (inactive)"}
    ]}
  ]
}
